HCV inhibitor: qHTS Assay for Inhibitors of Hepatitis C Virus (HCV) | Huh7.5.1 HCVcc-Cre infection, luciferase reporter, 44 h | Potency, µM (highest dose often 41.8 µM), without a hit: at the highest dose activity change, negative = inhibition, usual class: inhibitors | 3.4% of 340,000 active | AID 651820, 2012; active means well fitted inhibition curve with a large enough effect; inconclusive means small, poorly fitted or top-dose-only effect, or another doubt; inactive means no such curve, though single readings can be large or run the other way; further: potency means the concentration at half of the fitted maximal effect
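Cells (1,000/well) were plated 4 h before compound, then infected with HCVcc-Cre virus (~0.5 moi). After 44 h further culture, infection was read as luciferase luminescence following a 15 min substrate incubation at room temperature.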
HCMV antiviral: qHTS Assay for inhibitors of the human cytomegalovirus (HCMV); activity change, negative = inhibition, % at 57.5 µM; 4.5% of 410,000 active; AID 1259415, 2018; HFF cells, HCMV-luciferase reporter, 72 h; active compounds read low; in the data active means activity change below about -60%; inconclusive means no clear call, values can overlap the other calls; inactive means above about -39%
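Inhibition of viral replication was scored as loss of reporter luminescence in HFFs infected with HCMV-luciferase (MOI 1 PFU/cell) for 72 h; compounds tested at 2 doses, normalized to buffer and Salinomycin controls.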
MARV entry inh: qHTS for inhibitors of binding or entry into cells for Marburg Virus; 1.8% of 300,000 active; Potency, µM (top dose mostly 37.8 µM), for the others: at the top dose activity change, negative = inhibition, hits mostly inhibitors; AID 540276, 2011; Marburg virus pseudotyped entry inhibition, cell reporter; calls by dose curve; tested in HEK293 cells; further: potency means the concentration at half of the fitted maximal effect
FMDV antiviral: High Throughput Screening for Foot and Mouth Disease Virus Antivirals | FMDV antiviral cell-based qHTS | Potency, µM (highest dose often 57.9 µM), without a hit: top-dose activity change, negative = inhibition, hits mostly inhibitors | 1.2% of 410,000 active | AID 1159524, 2015; calls by dose curve; tested in HEK293T cells; further: read-out not given here; potency means the concentration at half of the fitted maximal effect; nearly all actives have a fitted effect of over 45% in size
LASV entry inh: qHTS for Inhibitors of binding or entry into cells for Lassa Virus; Potency, µM (series often up to 37.9 µM), inactives show at the highest dose activity change, negative = inhibition, actives largely listed as inhibitors; Lassa virus pseudotype entry inhibition, cell reporter; 1.2% of 300,000 active; calls by dose curve; tested in HEK293 cells; further: potency means the concentration at half of the fitted maximal effect; nearly all actives have a fitted effect of over 50% in size
Numbers without * were called inactive; u = inconclusive; x = no result given; [ ] = remark or other dose. Only some compounds are listed: those with a hit (about 7.9% of all), similar ones and a draw of the others. On the % scale 0 is the no-effect control and ±100 the full control effect.

SMILES	HCV inhibitor	HCMV antiviral	MARV entry inh	FMDV antiviral	LASV entry inh
C=CCN(c1ccccc1)S(=O)(=O)c1cccc(C(=O)Nc2cccc(C)n2)c1	14µM*	-25	u	u	u
COC(=O)[C@](O)(c1c[nH]c2ccccc12)C(F)(F)F	x	x	3%	x	x
CC(C)c1ccc(NC(=O)CSc2nc(=O)n(Cc3cccnc3)c3c2CCC3)cc1	x	-107*	x	u	-1%[46.1 µM]
O=C(CCn1c(=O)c2cccn2c2cccnc21)Nc1ccccc1Br	x	u	x	2%	3%[46.1 µM]
CC(C)(C)C(=O)Nc1sc(-c2ccccc2)cc1C(=O)O	7%	-64*	u	16%	u
O=C(CSc1ccc(Cl)cc1)c1ccco1	-21%	x	-2%	19%	-31%
CCOC(=O)N/N=C1\C[C@@H](O)[C@@H](O)[C@@H]2[C@@H]3C(=O)N(Cc4ccccc4)C(=O)[C@@H]3CC[C@H]12	x	x	25%[14.2 µM]	x	x
CCCCOC(=O)NS(=O)(=O)c1sc(CC(C)C)cc1-c1ccc(Cn2c(CC)nc3c(C)cc(C)nc32)cc1	13µM*	x	10µM*	x	9.2µM*
c1ccc2c(N3CCNCC3)nsc2c1	u	-107*	u	2%	u
CC(C)(C)OC(=O)N1CCC(c2c(C(=O)N3CCN(c4ccccn4)CC3)cnn2-c2ccccc2Cl)CC1	x	u	x	-21%	u
O=C(CCl)N(c1ccccc1)C1CCCCC1	4µM*	-113*	u	u	u
Oc1ccc2ccccc2c1N=Nc1ccccn1	8.9µM*	-98*	u	u	8.9µM*
CCOc1cc(C)c(S(=O)(=O)Nc2ccc(F)cc2)cc1C	u	-62*	-29%	22%	5%
Cc1cc(N2CCN(C)CC2)nc(-c2ccccc2O)n1	u	-32	x	0%	x
N/C(=N\OCc1ccccc1)c1nonc1N	-10%	-15	x	55%	x
CCOc1ccc(Nc2c(S(=O)(=O)c3ccccc3)cnc3ccc(F)cc23)cc1	x	-30	-2%[46.1 µM]	-10%	x
Cc1ccc(S(=O)(=O)N2CCC(C(=O)N3CCC[C@H]3C(=O)NCC(C)C)CC2)cc1	20%	-15	3%[46.1 µM]	0%	16%[46.1 µM]
COc1ccc(CC(=O)Nc2nc(-c3ccc(OC)c(OC)c3)cs2)cc1OC	5.6µM*	-34	u	u	u
CCOc1ccc(C(C)=O)cc1COC(=O)c1ccc2c(c1)NC(=O)CS2	3.5µM*	-1	x	u	x
O=C(Nc1nc(-c2cc(F)ccc2F)cs1)C1=NN(c2ccccc2)C(=O)CC1	3%	61	-1%	-31%	u
COc1ccc(C)c2sc(N(CCCN(C)C)C(=O)c3ccc(S(=O)(=O)N4CCc5ccccc5C4)cc3)nc12	u	-98*	u	u	u
CSc1ccc(-c2sc(Nc3ccccc3)n[n+]2-c2ccccc2)cc1	-30%	x	x	-13%	x
O=C(c1ccccc1[N+](=O)[O-])N1CCC[C@@H]1c1noc2ccccc12	x	-62*	x	x	x
COc1ccc(CCn2c(C)cc(C(=O)CSc3nnnn3C)c2C)cc1	5%	14	1%	-21%	9%
Cc1ccc(S(=O)(=O)Cn2nnnc2CN2CCOCC2)cc1	7%	-25	27%	x	-15%
COc1ccc(/C=N/NC(=O)c2ccoc2C)cc1COc1c(C)cccc1C	u	-97*	5.6µM*	10µM*	u
O=c1[nH]c(=O)n(Cc2ccco2)c(O)c1C=NCc1ccc2c(c1)OCO2	0%	34	0%	0%	-9%
COc1ccc(NC(C)C(=O)N/N=C/c2ccccc2OCc2cccc(Br)c2)cc1 (stereo not drawn)	11µM*	14	u	-16%	11µM*
COc1ccc(CCNCC(=O)Nc2ccc(C)c(S(=O)(=O)N(C)C)c2)cc1	u	-23	1%[46.1 µM]	-16%	u
Cn1c(-c2ccc3c(c2)OCO3)cc(=O)c2ccccc21	13%	-27	x	0%	x

Screening results (PubChem BioAssay)
